# MITF primary = blocks human microphthalmia-associated transcription factor. inhibition, % at 2.6 µM. AID 1259374. 650,000 compounds, 0.91% hits. AlphaScreen MITF homodimerization, bead proximity signal. O75030; in the data active means inhibition above about 50%;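 further: 0% = vehicle wells with protein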
# TEAD-YAP inh = TEAD-YAP interaction inhibition; HEK-TIYL cells, TEAD-Gal4/YAP UAS-luciferase luminescence; inhibition, % at 9.12 µM; 640,000 compounds, 1.4% hits; in the data active means inhibition above about 32%;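 further: 0% = median of test compound wells and 100% = reference inhibitor wells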
# GPR151 ag = activates the human receptor GPR151; Q8TDV0; PathHunter beta-arrestin GPR151 cells, luminescence; activation, % at 11.2 µM; 650,000 compounds, 1% hits; AID 1508602; in the data active means activation above about 4.9%;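 further: 0% = median of compound wells and 100% = cells with positive control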
# FBW7 activator = human FBW7 E3 ligase activation, primary screen; Q969H0; AlphaScreen FBW7–phospho-cyclin E peptide binding, activator screen; normalized activity (activation), % at 26.1 µM; 650,000 compounds, 0.13% hits; in the data active means normalized activity above about 1.9%;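 further: purified mutant Fbw7 with reduced substrate affinity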
# * = called active by the depositor. Most compounds without a hit are left out; they make up all but 3.5% or so of the library.
SMILES,MITF primary,TEAD-YAP inh,GPR151 ag,FBW7 activator
Cc1nc(N)sc1C(=O)N/N=C/c1c(Cl)ccc(Cl)c1Cl,15,9,1,2.5*
O=C(CSCC(=O)Nc1ccc2nc(SCC(=O)Nc3ccccc3)sc2c1)Nc1ccc2ccccc2c1,11,0,-1,0
CC(C)(C)C(=O)N1CCN(Cc2nc3ccccc3n2Cc2ccccc2)CC1,13,-25,1,0
CC(=O)NC(c1ccccc1Cl)c1cc([N+](=O)[O-])c2cccnc2c1O (stereo not given),90*,4,-1,-1
O=C(O)/C=C\C(=O)Nc1ccc2cn[nH]c2c1,-5,47*,0,-1
COc1cccc2c1OCCCN(Cc1nc(-c3ccccn3)no1)C2,6,-7,0,0
O=C(O)CNS(=O)(=O)c1ccc(Br)s1,3,-2,1,0
O=C(O)c1ccc(NC2=C/C(=N/S(=O)(=O)c3cccs3)c3ccccc3C2=O)cc1,7,-11,-2,0
CN1CCN(C(=S)N=P(N2CCOCC2)(N2CCOCC2)C(C)(C)C)CC1,26,-7,-3,1
CCOC(=O)c1c(-c2ccccc2)csc1NC(=O)CN1C(=O)NC2(CCCC2)C1=O,8,3,1,0
O=C1Cc2ccccc2C2(CCN(Cc3ccc(C(=O)c4ccccc4)cc3)CC2)N1,15,36*,0,-1
CC(C)N1CCN(c2ncn(-c3ccc(Nc4ncc5ccc(-c6cnn(C)c6)c(Cl)c5n4)cc3)n2)CC1,-9,90*,-1,0
CCc1nc2ccccc2n1CC(O)COCc1ccccc1 (stereo not given),-3,-6,-1,0
COc1ccc(C(=O)NCc2ccc(Cl)c(Cl)c2)c(OC)c1,22,3,2,0
Cc1ccc(COc2ccccc2/C=C2/C(=O)ON=C2c2ccccc2)cc1,54*,-43,-1,0
Cc1ccn2cc(-c3ccc(S(=O)(=O)N(C)C)cc3)nc2c1,-4,48*,-2,0
Cc1cc(C)c2cc3c(N)c(C(=O)Nc4nccs4)sc3nc2c1,5,-16,-1,5.4*
COc1ccc(/C=C2/C(=O)ON=C2c2ccccc2)cc1OC,65*,-26,2,-1
CC1CC(C(O)c2ccccn2)C(=O)C(C(O)c2ccccn2)C1 (stereo not given),-4,40*,-1,0
COc1ccc(-n2c(SCC(=O)Nc3ccccc3OC)nc3ccsc3c2=O)cc1,4,2,-1,0
c1ccc(OCCCn2ccnc2)cc1,-1,7,0,0
O=C(Nc1nc(-c2ccccn2)cs1)C1CC1,35,-27,-1,0
O=C(CSc1n[nH]c(-c2ccncc2)n1)c1ccc(O)c(O)c1,99*,-4,5,0
Cc1cc(NCCO)nc(Nc2ccc(-n3ccnc3)cc2)n1,16,28,0,0
CCOC(=O)c1c(C)[nH]c(NC(=O)Nc2ccc(F)cc2)c1C,-4,2,0,0
SMILES,MITF primary,TEAD-YAP inh,GPR151 ag,FBW7 activator
CCn1c(C)nc2cc(C(=O)NNC(=O)c3ccc(-c4ccccc4)cc3)ccc21,-2,5,0,0
COc1ccc(CN2C[C@@H]3C[C@@H](c4cc5ccccc5o4)N4CCC[C@@]34C2=O)cc1,-7,77*,0,0
Cc1cc(C)c(OCC(O)CN(CCO)CC(O)Cn2ccc3ccccc32)c(C)c1 (stereo not given),21,13,0,0
O=C(C1=C(Nc2ccccc2)C(=O)N(c2ccccc2)C1c1ccccc1F)c1ccccc1 (stereo not given),13,3,1,0
COc1cc(/C=C/c2cc(C(=O)O)c3ccccc3n2)cc([N+](=O)[O-])c1O,4,10,1,0
c1ccc(Nc2nc(Nc3ccccc3)nc(N3CCc4ccccc4C3)n2)cc1,-2,1,1,0
O=C(Nc1ccccc1O)c1cccc(S(=O)(=O)N2CCCCC2)c1,14,5,0,1
CN(C)Cc1ccccc1-c1cccc(OC2CCN(S(C)(=O)=O)CC2)c1,2,0,-3,0
OCCCNc1ncnc2sccc12,-4,5,3,0
COCCn1c(=NC(=O)c2cccs2)sc2cc(OC)c(OC)cc21,4,-35,-2,0
c1cnc2ccc(Nc3nc(Nc4ccc(N5CCOCC5)cc4)c4[nH]cnc4n3)cc2c1,6,80*,1,0
O=C(COC(=O)C1CCC(=O)N1)NCc1ccc2c(c1)OCO2 (stereo not given),-14,0,-1,0
Cn1c(-c2ccccc2)c(C(C[N+](=O)[O-])c2ccc(C(F)(F)F)cc2)c2ccccc21 (stereo not given),-2,-7,-1,0
COc1ccccc1C1NC(=O)c2[nH]nc(-c3ccc(C)cc3)c21 (stereo not given),9,55*,1,0
COc1cccc(C2=Nn3c(nnc3-c3cccc(C)c3)SC2)c1,9,48*,0,0
CCCNC(=O)c1ccnc(N2CCCC(C(=O)N(CC)CC)C2)c1 (stereo not given),23,5,-1,0
Cc1cccc(NCC(O)Cn2c(C)c(C)c3ccccc32)c1C (stereo not given),51*,2,-1,0
CC(C)n1cnc2c(NC3CC3)nc(N3CCN(c4ccccn4)CC3)nc21,12,35*,2,0
O=S(=O)(Cc1ccccc1Cl)Nc1ccc(I)cn1,3,-12,1,0
CN1CCC(=NNC(=O)c2cc(O)c(O)c(O)c2)CC1,83*,-2,0,0
COc1cc(/C=C/c2[nH]c(=O)[nH]c(=O)c2[N+](=O)[O-])cc(Cl)c1O,11,2,0,0
CCCNc1nc(Nc2cc(OC)c(OC)c(OC)c2)nc2c1ncn2CCN1CCCC1=O,12,9,2,0
CCN(CC)S(=O)(=O)c1ccc(N/N=C/c2ccc(O)cc2O)nc1,41,59*,0,0
CCN(CC)C(=O)c1c(NC(=O)c2cccs2)sc2c1CCC2,18,36*,0,0
CCN(CC)CCn1c2ccccc2n2cc(-c3ccc(Br)cc3)nc12,-13,-3,-2,3.6*
SMILES,MITF primary,TEAD-YAP inh,GPR151 ag,FBW7 activator
c1nc(NC2CC2)c2[nH]c(Nc3ccc(N4CCOCC4)cc3)nc2n1,17,35*,-3,0
COc1ccc2c(c1)CC(C(=O)Nc1ccc(-c3cn[nH]c3)cc1C(=O)NCC#N)CO2 (stereo not given),-17,5,-3,20*
COc1ccc(CC2(CO)CCN(S(=O)(=O)c3cc(C)cs3)CC2)cc1,-14,3,0,0
C1=NC2(CCCC2)Cc2c1ccc1ccccc21,-8,32*,-2,0
CN(C)c1ccc(-c2nc3ccccc3[nH]2)cc1,21,96*,-10,0
CN(CC(=O)Nc1ccc(F)c(F)c1F)CN1C(=O)C2CC=CCC2C1=O (stereo not given),3,4,0,0
CCN1CCN(C(=O)c2cc(S(=O)(=O)N3CCCCC3)c[nH]2)CC1,-1,-6,-1,0
CCCCC(=O)Nc1sccc1C(N)=O,7,-13,3,0
O=C(Nc1ccc([N+](=O)[O-])cc1)Nc1ccon1,16,62*,1,0
